Results: the supplement of paper PMC10681739

How the values were obtained:
ETS1 [1] = target: T1, ETS1 (UniProt P14921); test: ETS1 binding intensity (PBM fluorescence), ETS1 alone (arbitrary fluorescence units); higher = stronger binding; conditions: ETS1 concentration 1 nM; RUNX1 concentration 0 nM
T1 sequence: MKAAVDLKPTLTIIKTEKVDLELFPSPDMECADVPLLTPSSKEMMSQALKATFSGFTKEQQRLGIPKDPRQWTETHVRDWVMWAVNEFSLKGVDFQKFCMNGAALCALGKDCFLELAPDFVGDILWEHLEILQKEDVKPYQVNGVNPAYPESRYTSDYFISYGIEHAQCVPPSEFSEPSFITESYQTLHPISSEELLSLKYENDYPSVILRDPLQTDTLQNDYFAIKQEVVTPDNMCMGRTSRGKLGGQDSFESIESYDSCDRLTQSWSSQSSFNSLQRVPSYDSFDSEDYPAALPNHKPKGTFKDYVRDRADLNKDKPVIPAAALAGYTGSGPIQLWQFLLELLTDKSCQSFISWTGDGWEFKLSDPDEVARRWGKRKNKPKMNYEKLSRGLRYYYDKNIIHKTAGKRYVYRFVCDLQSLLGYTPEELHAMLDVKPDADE

RUNX1 [2] = target: RUNX1 (UniProt Q01196); test: RUNX1 binding intensity (PBM fluorescence), RUNX1 alone (arbitrary fluorescence units); higher = stronger binding; conditions: RUNX1 concentration 2 nM; ETS1 concentration 0 nM
Method: (§1)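 Cooperative gcPBM on 36-bp genomic probes with neighbouring ETS1 and RUNX1 sites. Recombinant human RUNX1 (2 nM) was incubated alone or with ETS1 (25 nM) and detected with anti-RUNX1 antibody plus Alexa488 secondary. Values are medians over 4 replicate spots; the RUNX1+ETS1 data were normalised to the RUNX1-only data. The probes sit in constant array flanks that are not printed.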

ETS1 [3] = target: T1, ETS1; test: ETS1 binding intensity (PBM fluorescence) in presence of RUNX1, normalised to ETS1-only experiment (arbitrary fluorescence units); higher = stronger binding; conditions: ETS1 concentration 1 nM; RUNX1 concentration 25 nM
RUNX1 [4] = target: RUNX1 (UniProt Q01196); test: RUNX1 binding intensity (PBM fluorescence) in presence of ETS1, normalised to RUNX1-only experiment (arbitrary fluorescence units); higher = stronger binding; conditions: RUNX1 concentration 2 nM; ETS1 concentration 25 nM
Method: as §1
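Wherever RUNX1 binding intensity (PBM fluorescence) in presence of ETS1, normalised to RUNX1-only experiment is given: Full-length recombinant human ETS1 or RUNX1 bound to double-stranded 36-bp genomic probes on microarrays, detected by protein-specific primary antibody and Alexa488 secondary, spot fluorescence as median of four replicate spots.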
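Wherever RUNX1 binding intensity (PBM fluorescence), RUNX1 alone is given: Full-length recombinant human RUNX1 bound to double-stranded 36-bp genomic probes on a high-density microarray, scored as Alexa488 fluorescence per spot via anti-RUNX1 antibody, median of four replicate spots.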

Chain of RUNX1 (Q01196 whole entry): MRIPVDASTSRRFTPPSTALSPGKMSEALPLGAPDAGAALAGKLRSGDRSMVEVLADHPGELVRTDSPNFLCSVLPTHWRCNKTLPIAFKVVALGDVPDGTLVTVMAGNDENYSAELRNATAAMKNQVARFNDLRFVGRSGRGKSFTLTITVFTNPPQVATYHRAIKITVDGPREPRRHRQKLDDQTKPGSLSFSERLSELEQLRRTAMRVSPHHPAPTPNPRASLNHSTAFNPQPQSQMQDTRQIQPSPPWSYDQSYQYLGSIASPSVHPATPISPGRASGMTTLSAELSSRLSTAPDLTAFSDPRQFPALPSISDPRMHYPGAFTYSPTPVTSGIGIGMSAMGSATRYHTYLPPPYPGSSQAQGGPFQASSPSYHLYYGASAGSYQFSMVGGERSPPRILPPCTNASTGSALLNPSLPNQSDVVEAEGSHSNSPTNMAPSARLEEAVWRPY

| Sequence | ETS1 binding intensity (ETS1 [1]) | RUNX1 binding intensity (RUNX1 [2]) | ETS1 binding intensity (ETS1 [3]) | RUNX1 binding intensity (RUNX1 [4]) |
| --- | --- | --- | --- | --- |
| TCCCCTTTCCGGGAAGGGTTGGGGATCTGACCACGT | 437 | 728 | 498 | 1320 |
| GCACGCCATCGAGGAAGTGGGTTTACTGTGTATTTC | 916 | 723 | 1110 | 934 |
| CCGCCGCGCGCCGGATGCTAAGACCGCGATTTCCCC | 4180 | 781 | 7590 | 1110 |
| GTTGGGTGGGGAAGTGGATGGTGGTTTTGGCAGAGG | 542 | 960 | 713 | 1210 |
| ACCCTTCCTGGAGCATTGTCGCAGCAACCACAACAG | 457 | 918 | 975 | 1200 |
| AGGCTTCCGGCCACGCCCCCTTCCCGCGGTTGCTAG | 704 | 748 | 1140 | 2360 |
| CTACAGGAAGTTCGAACTGGGCGGAGCCCACCGCAG | 1320 | 658 | 1950 | 1120 |
| CCGGGCTGCGGAAGGCGGGAACTCTGCGGTTCGCGG | 484 | 861 | 2650 | 1090 |
| CTCAGCTCCGCGGAAGTTGCGGTAAGTGGAGCTTTG | 962 | 2210 | 8730 | 5790 |
| TTTCAAAACCCGGAAATGACCGCCAGGCTGGCATCA | 7800 | 859 | 6320 | 1380 |
| CGAAACGCGTTCCCCGGAAACCGCGCCCGGCTCCGA | 1810 | 763 | 3230 | 1090 |
| CCAGCAAAGGAAGCTTGGTCAACCACAGCAGCCTGT | 393 | 850 | 463 | 891 |
| CTTCATCAACCCATCCTGTCTTGTGGTTAAGTCAAG | 392 | 4120 | 1700 | 6360 |
| CCTTTCCGCGAGACCTTCCGCGGTTATCCAGCGAGT | 372 | 1160 | 481 | 1510 |
| CCCCTCGCCCTTCCGCATTGCGGGTTACTTCGGTTG | 521 | 1900 | 591 | 3510 |
| AAGAGGAAGTCCCAAATTGCTTTTTAACCACCAACA | 522 | 849 | 874 | 888 |
| TCGTGAAAAAGGAAGTGGATAAAGTGGTTACGGCAA | 2040 | 792 | 3260 | 1460 |
| GGCGGCACTAGGCTTCCGCCTCACCGCAGTGGGGTT | 362 | 855 | 845 | 1430 |
| AACCTGCAGACTTCCTGCCATGTGACCACAGGGTCT | 901 | 915 | 3140 | 2160 |
| TGGCTTATCCTAACAGGAAGTGGTTTATCTGATCCT | 16100 | 767 | 31300 | 2390 |
| CACTTCCGGGTCGTCAGCTCAGTTCTGCGGTTTCTG | 1030 | 4240 | 5740 | 12800 |
| CAGCAAAAGGCAGGATGTGGTTAAAACTGTGCTCTG | 4320 | 1110 | 29000 | 17100 |
| CGGCAGGGAAGCAGGAAACCGCGAGTGGAGAAAGGG | 1790 | 1160 | 3790 | 2170 |

| Sequence | ETS1 binding intensity (ETS1 [1]) | RUNX1 binding intensity (RUNX1 [2]) | ETS1 binding intensity (ETS1 [3]) | RUNX1 binding intensity (RUNX1 [4]) |
| --- | --- | --- | --- | --- |
| TCAGAGACTTCCGCTCAGCAGCAGCTGCGGCCAGGC | 966 | 671 | 1330 | 1850 |
| GGCCCTTCTGGGGCAGGATGTGGTGCCTGCCAAAGG | 4650 | 707 | 6110 | 891 |
| AAACAGGAAATCACAGCAGCGTTGCGGAGTGGAGCA | 1100 | 754 | 1110 | 883 |
| CCCCTGCCCCTTCCTGGAAGGCTGCGGTGTAACACC | 435 | 978 | 704 | 1780 |
| GCCGCGAGTTCCGCCGGGTGGACCACAAATCCCGAG | 373 | 831 | 451 | 904 |
| CTCTTCCGCTCAGTCATCCTCAGAGGTGGTAAGACT | 496 | 1080 | 387 | 2080 |
| TGGTTTCCGGGCTGGGGTTAGAATAGGCCACAAGGT | 494 | 787 | 536 | 1740 |
| TCCAGTGCCGCCGCCGGAAAACCGCAGCGGCGGCGG | 887 | 5970 | 4530 | 10200 |
| AATGCAGCATTTCCTCTCCAGTTCACCACAGGCCCC | 590 | 1490 | 634 | 2420 |
| AGGGAAGCAGGAAGTGACTGCGGGAGTGGAGCCGGC | 3920 | 677 | 3540 | 1080 |
| TGGCTTGTTTCCGGTTCCTCTGTGGCGCCGTTCTCG | 3480 | 938 | 2820 | 2890 |
| AGTAGGATGGGAGGAAGTGGTTTGTAAGAGGAGGAC | 1780 | 769 | 2740 | 1480 |
| TTGGCTTTGTGTTTCCGCGGTGTTGGTAGAGTCTCG | 418 | 875 | 482 | 980 |
| GCACTGTGGGAGGAAGTGGGTATGTGGTGAGCTCTT | 1650 | 856 | 4990 | 1560 |
| AGGACACAGACAGGAAACCCGCAGGCTTTGTTTTTT | 2580 | 859 | 5290 | 1470 |
| GTGGCGGGGCGGAAGTTCACATGTGTGGTATGTAGA | 2720 | 940 | 5000 | 1430 |
| AAAGTAGGTCCGGTCCGCGGGTGCGGTCGGGCATGC | 427 | 686 | 545 | 878 |
| CCCGCTACACAAGGCGGATGTGGTACCCTCACTTGT | 3810 | 891 | 6380 | 1530 |
| TGGAAGAGGGCAGGAAGTGTTGTGGTCACTCCCACC | 4450 | 856 | 28900 | 1530 |
| CGCCGCTCAACTTCCGGCAACCACAGCTCTCTCTGA | 1830 | 1070 | 3870 | 3150 |
| AGGCCGTGCAGGAAATGAGACCCACAGCCACGTCAC | 1800 | 789 | 2180 | 977 |
| TGACAGACCCGGAAATAAGAGGAGACCACACACTTG | 1900 | 894 | 2660 | 1410 |
| GAGCGCCCACTTCCTGTTTACCACCCAGCCTCTTCG | 3670 | 1110 | 5330 | 7590 |

| Sequence | ETS1 binding intensity (ETS1 [1]) | RUNX1 binding intensity (RUNX1 [2]) | ETS1 binding intensity (ETS1 [3]) | RUNX1 binding intensity (RUNX1 [4]) |
| --- | --- | --- | --- | --- |
| TATCACATCCTGCCGGACAAAAAGGCCAAACCACCT | 536 | 919 | 473 | 1850 |
| CAAATGAATAAAGGATGTGGTAAATTATTTTCTTCT | 935 | 814 | 5660 | 1780 |
| CGGCTGTTTTCCAGGATGTTGTGGTCATGGCGGTGT | 1590 | 2920 | 6320 | 4090 |
| ATCTCAACTAGGAAATGTTTTTGTGACCACAAAGGG | 620 | 958 | 2310 | 949 |
| GAGTTCTAGACTACAGGATGTGGTTAGAAGAAAAGA | 4670 | 837 | 56900 | 4800 |
| AGCCACATCCTCCCTTAGGTCTGACCGCAGCTTAAC | 381 | 4190 | 2170 | 5430 |
| CTGTTTCCGAGTAAAGTAGGGTGTGTGGGTCACATG | 456 | 872 | 395 | 929 |
| ACCGCCGGAAGTTTCTGCCGCGGCTTTGCGGGGACG | 3320 | 791 | 9610 | 1760 |
| GTTCTTATCCTGTGGCTCGTTTGTGGTTACTGACAT | 425 | 4330 | 741 | 4260 |
| TTGTGCTTCCTGCTCATGAGATTGCTAGCGGTTACT | 491 | 803 | 707 | 1190 |
| ACAGACCAGGGGATTTCCTGTGGGTGGAGTCCTCAG | 859 | 676 | 771 | 1500 |
| GGACCGGAAGTAGGTTTCTACCCGACCGCATTTTAC | 12100 | 889 | 43900 | 2740 |
| GTTTGAAGGGAAGTGGGTGTTGACCTGCGGGCAACT | 483 | 806 | 948 | 969 |
| GATCTTCCTGCAACCCCCCGAGACAACCACCGAACA | 854 | 1090 | 887 | 1400 |
| AAATCACGTACCCGGAAACCACATGCACAGAAGTGG | 2010 | 980 | 2930 | 1550 |
| TGGCATTCTCCTTCCTGTCTCCTAACCACAGCCCAC | 741 | 2110 | 2050 | 4690 |
| AGCTTGACGAAGGCTTCCTGTGGTTTGGGTTGATGT | 486 | 824 | 964 | 1530 |
| ACATTCTTCCGGTTGGACCTCCGCGGTCAGCGCTGT | 871 | 1110 | 1710 | 3220 |
| AAACCCTGAGTAATCGGAAGTGGTTAGGAGTGAGAG | 2190 | 816 | 6580 | 1310 |
| ATAGAAACTACAGGAAATACTGTGGTCAGGTTTTGA | 2770 | 822 | 9500 | 1380 |
| GCTTCTGAGGAAGTGCGTTCTGTGGGTAGGTGGAGT | 677 | 834 | 1000 | 918 |
| CCCACCCTCGCCGGAAGCCGAGCGGTTTCTACATCA | 2120 | 1110 | 3600 | 1540 |
| AGTTGTGTTTTAGGATGTGGTCAAAGCCCAACAGAG | 581 | 910 | 2150 | 1090 |
